This is a sample that favours compounds with a hit; in the whole collection about 7.3% have one here.
Rab9 prom act: qHTS Assay for Rab9 Promoter Activators; Huh7 Rab9 promoter-luciferase reporter, luminescence, 24 h; Potency, µM (top dose mostly 9.22 µM), for the others: at the top dose activation, negative = inhibition, most hits filed as activators; actives 2.8% (n = 320,000); further: % of control where 0% means no effect; nearly all actives have a fitted effect of over 60% in size
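Quantitative HTS format; Huh7 Rab9-luciferase reporter cells (1500/well) receive compound 2 h post-plating, incubate 24 h at 37 °C, then get luciferase reagent for 10 min before luminescence reading.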
Luc counter: Counterscreen for Luciferase (Kinase-Glo TM) Inhibition | Luciferin 4-monooxygenase (Photuris pensylvanica), Q27757 | Kinase-Glo luciferase, ATP luminescence, 8 min | Potency, µM (titrated, usually from 38.3 µM), for the others: at the highest dose activity change, negative = inhibition, usual class: inhibitors | actives 0.28% (n = 200,000); further: on the % scale 0 is the no-effect control and ±100 the full control effect; nearly all actives have a fitted effect of over 60% in size
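Inhibition of Kinase-Glo luciferase light generation was assessed at 10 uM ATP in pH 7.2 imidazole buffer, with luminescence measured after eight minutes at ambient temperature.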
SMN2 splice up: qHTS Assay for Enhancers of SMN2 Splice Variant Expression; HEK293 SMN2-luciferase splicing reporter, luminescence, 30-36 h; Potency, µM (doses to about 46.1 µM), for the others: at the top dose activity change, positive = activation, actives largely listed as activators; actives 2.8% (n = 210,000); AID 1458, 2008; further: % of control where 0% means no effect; nearly all actives have a fitted effect of over 55% in size
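HEK293 cells carry an SMN2 […]–luciferase reporter in which exon 7 inclusion puts luciferase in frame. Cells were plated 10-12 h before compound addition, then incubated 30-36 h at 37C. ONE-Glo luminescence was read; sodium butyrate at 4.5 mM final served as control.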
FLuc counter: qHTS profiling assay for firefly luciferase inhibitor/activator using purifed enzyme and Km concentrations of substrates (counterscreen for miR-21 project). Luciferin 4-monooxygenase (Photinus pyralis), P08659. AID 588342, 2011. Potency, µM (doses to about 57.5 µM), for inactives: top-dose activity change, negative = inhibition, usual class: inhibitors. actives 6.9% (n = 360,000). purified FLuc, Km substrates, luminescence inhibition;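 further: plate controls were vehicle for no effect and reference inhibitor for full effect; nearly all actives have a fitted effect of over 55% in size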
Target sequence (P08659 whole entry, looked up): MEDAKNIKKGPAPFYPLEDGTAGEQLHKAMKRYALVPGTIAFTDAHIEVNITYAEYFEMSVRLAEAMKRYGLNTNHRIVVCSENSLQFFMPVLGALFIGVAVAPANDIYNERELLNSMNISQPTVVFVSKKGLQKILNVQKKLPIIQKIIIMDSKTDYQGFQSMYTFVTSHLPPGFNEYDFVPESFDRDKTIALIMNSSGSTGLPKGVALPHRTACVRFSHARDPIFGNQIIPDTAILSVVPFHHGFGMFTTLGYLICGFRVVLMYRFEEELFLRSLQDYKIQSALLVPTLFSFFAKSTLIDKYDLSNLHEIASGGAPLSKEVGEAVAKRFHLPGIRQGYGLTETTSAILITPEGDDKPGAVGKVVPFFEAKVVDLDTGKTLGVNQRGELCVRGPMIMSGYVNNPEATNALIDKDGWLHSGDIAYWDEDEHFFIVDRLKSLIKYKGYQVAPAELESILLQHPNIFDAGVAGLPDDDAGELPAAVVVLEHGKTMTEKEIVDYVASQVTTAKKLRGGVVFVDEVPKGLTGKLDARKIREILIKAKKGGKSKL
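Purified P. pyralis luciferase (10nM final) with 10uM D-luciferin and 10uM ATP (Km levels) in 50mM Tris acetate pH 7.5, 10mM Mg acetate, 0.01% Tween-20, 0.05% BSA; qHTS 6-point titration, ~60 µM downward; luminescence read.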
NPC1 prom act: qHTS Assay for NPC1 Promoter Activators; Potency, µM (top dose mostly 9.22 µM), without a hit: at the top dose activation, hits mostly activators; actives 2.4% (n = 320,000); Huh7 NPC1 promoter luciferase reporter, 24 h; further: % of control where 0% means no effect; nearly all actives have a fitted effect of over 60% in size
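Stably transfected Huh7 (NPC1 promoter→luciferase), 1500 cells/well in Opti-MEM + 10% FBS, 2 h settle, then compound 24 h at 37 °C. Luminescence after 10 min with Amplite reagent.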
* marks the source's active call; other numbers are inactive results; ? = inconclusive; · = no result given; [ ] = dose if it differs, or a comment. The call rests on the fitted dose curve; in most records, active means well fitted curve in the direction sought with a large enough effect; inconclusive means small, poorly fitted or top-dose-only effect, or another doubt; inactive means no such curve, though single readings can be large; an effect the other way counts as inactive or inconclusive. Potency means the concentration at half of the fitted maximal effect.

SMILES | Rab9 prom act | Luc counter | SMN2 splice up | FLuc counter | NPC1 prom act
Cc1nn(C)cc1/C=C/C(=O)c1cccs1 | ? | -9% | ? | 5.4µM* | ?
O=C(CCCN1C(=O)/C(=C/c2ccccc2Cl)SC1=S)NNC(=O)c1ccccc1Cl | -27% | -6% | -35% | 7.6µM* | -21%
Cc1ccc(N=c2ssnc2Cl)cc1 | 7% | -1% | -11% | 21µM* | 1%
C=C(C(=O)OCC)C(=O)c1ccccc1 | · | 1% | 10% | · | ·
CCOc1cc(N(CC)CC)ccc1/C=C(/C#N)c1nc2ccccc2[nH]1 | ? | 3% | -47% | 9.5µM* | 5%
Cc1ccc(C(=O)COC(=O)c2cnccn2)cc1[N+](=O)[O-] | -4% | 2% | 7% | 6% | 2%
Cc1nn(C)c(C)c1/C=C1/SC(=S)NC1=O | -1% | 1% | -26% | ? | -3%
CCOC(=O)c1c(C)[nH]c(C)c1S(=O)(=O)N(C)CC(=O)Nc1ccc(C)c(F)c1 | · | · | · | -3% | ·
CC(=O)NS(=O)(=O)c1ccc(NC(=O)/C=C/c2cn(-c3ccccc3)nc2-c2ccccc2)cc1 | -4% | 4% | 8% | 9.5µM* | -3%
CN1CCc2c(sc(/N=C/c3ccco3)c2C(N)=O)C1 | -16% | · | · | ? | -1%
COc1ccc(Nc2nc(-c3cccs3)cs2)cc1 | 2µM* | -7% | 10µM* | 0.67µM* | 2.5µM*
COc1cccc(-c2ncnn2-c2sc3c(c2C#N)CCCCC3)c1OC | · | · | 9% | 0.95µM* | ·
COc1cc(NC(=O)c2ccc(Br)o2)c(C(=O)O)cc1OC | -1% | 0% | 18% | 21µM* | -1%
Cc1cccc(N2C(=O)CS(=O)(=O)C23C(=O)N(C)c2ccccc23)c1 (configuration not stated) | · | · | · | -3% | ·
CC(/C=N/NC(=O)c1ccc2nc(C)[nH]c2c1)=C\c1ccccc1 | -1% | -7% | 17% | 8.5µM* | 2%
O=C(CCCN1C(=O)/C(=C/c2ccc3c(c2)OCO3)SC1=S)Nc1ccc(C(=O)O)cc1 | 3% | · | · | 8% | -5%
CCOc1cc2sc(N3CCC(C(=O)Nc4ccc(C(C)C)cc4)CC3)nc2cc1Br | · | · | 14µM* | 21µM* | ·
CCOc1ccc(CCNC(=O)Cn2ncn3nc(-c4ccc(OC)cc4)cc3c2=O)cc1 | 19% | · | · | -5% | 14%
COc1ccc(Nc2cc(C(=O)NC3CCCC3)c3ccccc3n2)cc1 | · | · | -19% | ? | ·
CCOC(=O)c1c(Oc2ccc(C(=O)OC)cc2)nnc(-c2ccccc2)c1-c1ccccc1 | · | · | ? | 2% | ·
O=C(c1ccco1)N1CCN(c2ccc(Cl)cc2)CC1 | ? | 0% | 11µM* | 17µM* | ?
COc1ccc(/C=N/n2c(=S)n(C)c3ccccc32)cc1OC | -3% | -1% | -30% | ? | 1%
Cc1ccccc1Cn1c(=O)n(CC2CCC(C(=O)N3CCC(C)CC3)CC2)c(=O)c2sccc21 (configuration not stated) | · | · | · | -13% | ·
CCc1ccc(S(=O)(=O)Nc2ccc3oc(C)c(C(=O)OCCOC)c3c2)cc1 | · | · | -13% | ? | ·
COc1ccc(OCCSc2ncn[nH]2)cc1 | ? | -4% | · | 13µM* | ?
SMILES | Rab9 prom act | Luc counter | SMN2 splice up | FLuc counter | NPC1 prom act
CCc1ccc(-c2cc(N)n(-c3ccccc3)n2)cc1 | 1.3µM* | -14% | 5µM* | 1.7µM* | 0.56µM*
Oc1ccc(N=Nc2n[nH]c(-c3ccccc3)n2)cc1 | 1µM* | -16% | ? | 3.8µM* | 1.6µM*
CC(C)c1ccc(NC(=O)Cc2ccc(NC3=NC4CS(=O)(=O)CC4S3)cc2)cc1 (configuration not stated) | 19% | · | · | 21µM* | 2%
COc1cccc(-c2cc(C(=O)Nc3cc(C)on3)no2)c1 | 0% | -2% | -15% | ? | 6%
CC1CN(c2ncc(/C=N/NC(=O)c3ccccc3O)s2)CC(C)O1 (configuration not stated) | 19% | -1% | -4% | ? | 7%
O=C(O)c1ccc(N/N=C/c2c[nH]c3ccccc23)cc1 | -5% | · | · | 0.43µM* | -9%
COc1cccc(-c2nc(S(=O)(=O)c3ccccc3)c(N3CCCCC3)o2)c1 | · | · | -3% | -6% | ·
O=S(=O)(Nc1nc2ccccc2nc1N1CCc2ccccc2C1)c1ccc(Br)cc1 | -2% | -8% | ? | 15µM* | -2%
Cc1ccccc1-c1nn2c(=O)cc(CN3CCN(C(=O)/C=C/c4ccccc4)CC3)nc2s1 | · | · | · | -16% | ·
CCc1cccc(NC(=O)CSc2ncc3c(n2)-c2ccccc2N(Cc2ccccc2C)S3(=O)=O)c1 | · | · | · | 6% | ·
CCCCC(=O)Nc1cccc(-c2cn3ccccc3n2)c1 | 22% | · | · | 12µM* | 30%
CCC(Sc1nc2c(sc3ccccc32)c(=O)n1CCCC(=O)NC1CCCC1)C(=O)Nc1cccc(OC)c1 (configuration not stated) | · | · | 25% | 1% | ·
Fc1ccc(-c2cn3cc(Cc4ccc(Cl)cc4)sc3n2)cc1 | · | · | 3.2µM* | 3µM* | ·
CCOC(=O)CN(Cc1ccccc1)C(C(=O)NC1CCCCC1)c1ccc(OC)cc1 (configuration not stated) | · | · | -7% | -2% | ·
Cc1ccc(N(CC(=O)NCCc2ccccc2C)S(=O)(=O)N(C)C)cc1 | · | · | 0% | -7% | ·
COc1ccc2c(=O)cc(-c3ccc(O)cc3)oc2c1 | · | -6% | · | · | ·
O=C(CNC(=O)c1ccccc1Cl)OCc1cc(=O)n2ccsc2n1 | · | · | · | -2% | ·
COc1cc(/C=C(\C#N)C(=O)Nc2ccccn2)ccc1O | -2% | · | · | 11µM* | -3%
COc1ccc(-c2noc(-c3ccccc3C(=O)Nc3cccnc3)n2)cc1OC | -2% | -1% | -17% | ? | -1%
C#CCSc1nnc(-c2ccc(O)cc2)o1 | ? | -6% | ? | ? | 27%
O=C(O)[C@H](C1NCCS1)N1C(=O)c2ccccc2C1=O (some centres not stated) | · | -1%[7.66 µM] | -11%[9.22 µM] | · | ·
Cc1ccc(NCc2cccn2-c2nnc(N3CCC(C(=O)NCc4ccccc4C)CC3)s2)cc1 | · | · | -49% | -2% | ·
O=C(CN1C(=O)c2cccc([N+](=O)[O-])c2C1=O)OCC(=O)N1CCCCC1 | 21% | · | · | 8.5µM* | 8%
